Measurements from PMC5540273 (PLoS ONE, 2017).

Columns and labels:
Settings in all cases: concentration: 1 μM, replicates: in singlicate; n = 1
MERTK = tested on: MERTK
MET = tested on: MET
MINK = tested on: T1, MINK
T1 construct: gene MINK1

MKK7 = tested on: MKK7
MKNK1 = tested on: MKNK1
MKNK2 = tested on: MKNK2
MLCK = tested on: T2, MLCK
T2 construct: gene MYLK3

MLK1 = tested on: T3, MLK1
T3 construct: gene MAP3K9

MLK2 = tested on: MLK2
MLK3 = tested on: MLK3
MRCKA = tested on: MRCKA
MRCKB = tested on: T4, MRCKB
T4 construct: gene CDC42BPB

MST1R = tested on: MST1R
MST1 = tested on: T5, MST1
T5 construct: gene STK4

MST2 = tested on: T6, MST2
T6 construct: gene STK3

MST3 = tested on: T7, MST3
T7 construct: gene STK24

MST4 = tested on: MST4
MTOR = tested on: MTOR
MUSK = tested on: MUSK
MYLK2 = tested on: MYLK2
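Note: KINOMEscan kinase panel screen.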

| Compound | %Inh (MERTK) | %Inh (MET) | %Inh (MINK) | %Inh (MKK7) | %Inh (MKNK1) | %Inh (MKNK2) | %Inh (MLCK) | %Inh (MLK1) | %Inh (MLK2) | %Inh (MLK3) | %Inh (MRCKA) | %Inh (MRCKB) | %Inh (MST1R) | %Inh (MST1) | %Inh (MST2) | %Inh (MST3) | %Inh (MST4) | %Inh (MTOR) | %Inh (MUSK) | %Inh (MYLK2) |
| --- | --- | --- | --- | --- | --- | --- | --- | --- | --- | --- | --- | --- | --- | --- | --- | --- | --- | --- | --- | --- |
| Nc1nc(-c2ccc3c(N)n[nH]c3c2)cc(N2CCCCC2)n1 [GSK2228768] | 0% | 0% | 0% | 0% | 0% | 23% | 0% | 0% | 0% | 0% | 0% | 0% | 11% | 0% | 0% | 0% | 0% | 0% | 3% | 0% |
| COc1cc2c(Nc3cccc(NC(=O)c4ccccc4)c3)ncnc2cc1OCCCN1CCOCC1 [GSK223810] | 20% | 1% | 0% | 0% | 23% | 9% | 0% | 0% | 23% | 13% | 15% | 4% | 0% | 4% | 0% | 10% | 0% | 6% | 1% | 0% |
| Fc1ccc(Nc2nccc(-c3c(-c4ccc(Cl)cc4)nn4ncccc34)n2)cc1F [GW829058] | 0% | 3% | 14% | 23% | 0% | 2% | 9% | 2% | 12% | 4% | 2% | 21% | 0% | 13% | 11% | 0% | 30% | 26% | 26% | 16% |
| FC(F)(F)c1ccc(-c2nn3ncccc3c2-c2ccnc(Nc3cccc(C(F)(F)F)c3)n2)cc1 [GW828205] | 1% | 21% | 12% | 0% | 0% | 0% | 0% | 4% | 0% | 0% | 31% | 17% | 0% | 0% | 21% | 0% | 0% | 0% | 0% | 0% |
| OCCOCCn1ccc2ncnc(Nc3ccc(Oc4cccc(Cl)c4)c(Cl)c3)c21 | 0% | 0% | 0% | 0% | 0% | 3% | 0% | 0% | 37% | 22% | 0% | 0% | 0% | 0% | 0% | 0% | 0% | 46% | 0% | 0% |
| CCn1c(-c2ccncc2)nc2cnccc21 [SB-735216] | 0% | 1% | 19% | 5% | 5% | 33% | 0% | 8% | 0% | 0% | 23% | 0% | 27% | 0% | 0% | 0% | 13% | 0% | 5% | 15% |
| CS(=O)(=O)CCNCc1nc(-c2ccc3ncnc(Nc4ccc(OCc5cccc(F)c5)c(Cl)c4)c3c2)cs1.Cl [GW583340] | 0% | 0% | 0% | 0% | 0% | 0% | 0% | 0% | 0% | 0% | 0% | 0% | 38% | 0% | 8% | 15% | 0% | 4% | 0% | 0% |
| Fc1cccc(COc2ccc(Nc3ncnc4sc(-c5ccc[nH]5)cc34)cc2Cl)c1 [GW707818] | 10% | 0% | 16% | 8% | 12% | 2% | 0% | 7% | 0% | 2% | 23% | 6% | 33% | 0% | 18% | 8% | 0% | 13% | 0% | 14% |
| Cl.O=S(=O)(c1cccc(F)c1)c1ccc(Nc2ncnc3cc(Br)sc23)cc1Cl [GSK306886] | 37% | 0% | 0% | 0% | 11% | 11% | 0% | 0% | 0% | 2% | 18% | 9% | 20% | 0% | 9% | 2% | 0% | 12% | 8% | 3% |
| COc1ccc(-c2oc3ncnc(N)c3c2-c2ccc(OC)cc2)cc1 [SB-589132] | 29% | 0% | 0% | 0% | 25% | 41% | 23% | 0% | 0% | 0% | 0% | 0% | 46% | 7% | 0% | 0% | 0% | 75% | 17% | 0% |
| Oc1ccc2ncnc(Nc3ccc(OCc4ccccc4)cc3)c2c1 [GI262866] | 34% | 5% | 0% | 0% | 0% | 15% | 0% | 0% | 24% | 0% | 12% | 0% | 13% | 59% | 0% | 0% | 0% | 11% | 17% | 0% |
| Cn1ccc2ncnc(Nc3ccc(Oc4cccc(Cl)c4)c(Cl)c3)c21 | 13% | 2% | 7% | 0% | 16% | 0% | 0% | 7% | 15% | 0% | 0% | 0% | 42% | 6% | 25% | 10% | 0% | 0% | 3% | 20% |
| O=C(Nc1ccccc1)Nc1ccc(Oc2ccc3nccn3n2)cc1 | 16% | 1% | 38% | 0% | 14% | 0% | 0% | 15% | 0% | 0% | 0% | 0% | 18% | 0% | 0% | 11% | 0% | 12% | 9% | 0% |
| Clc1cccc(-c2nc(Nc3ccncc3)c3ccccc3n2)c1 [GW873004] | 7% | 33% | 16% | 0% | 18% | 0% | 0% | 2% | 16% | 0% | 3% | 42% | 0% | 27% | 45% | 9% | 0% | 36% | 0% | 0% |
| Cc1ccc(C)c(NC(=O)NCCNc2ccnc(Nc3ccc(F)cc3)n2)c1 [GSK1379878] | 2% | 0% | 0% | 0% | 0% | 0% | 0% | 0% | 0% | 4% | 12% | 0% | 7% | 0% | 0% | 0% | 0% | 2% | 0% | 0% |
| c1ccc(-c2ccc3c(-c4ccnc(Nc5ccc6c(c5)OCCO6)n4)cnn3n2)cc1 [GW818941] | 58% | 100% | 0% | 21% | 0% | 2% | 4% | 12% | 39% | 28% | 11% | 6% | 41% | 23% | 4% | 1% | 0% | 17% | 16% | 27% |

| Compound | %Inh (MERTK) | %Inh (MET) | %Inh (MINK) | %Inh (MKK7) | %Inh (MKNK1) | %Inh (MKNK2) | %Inh (MLCK) | %Inh (MLK1) | %Inh (MLK2) | %Inh (MLK3) | %Inh (MRCKA) | %Inh (MRCKB) | %Inh (MST1R) | %Inh (MST1) | %Inh (MST2) | %Inh (MST3) | %Inh (MST4) | %Inh (MTOR) | %Inh (MUSK) | %Inh (MYLK2) |
| --- | --- | --- | --- | --- | --- | --- | --- | --- | --- | --- | --- | --- | --- | --- | --- | --- | --- | --- | --- | --- |
| FC(F)(F)c1ccc(-c2cc(-c3c[nH]nc3-c3ccccn3)ccn2)cc1 [GW599550] | 0% | 14% | 75% | 0% | 7% | 0% | 7% | 10% | 0% | 21% | 19% | 0% | 33% | 17% | 8% | 8% | 0% | 13% | 14% | 13% |
| Cl.Cn1ccc(-c2cccc(Nc3ccnc4cc(-c5nccs5)ccc34)c2)n1 [GW525701] | 23% | 0% | 54% | 0% | 7% | 1% | 14% | 0% | 0% | 0% | 37% | 0% | 29% | 0% | 0% | 0% | 0% | 35% | 0% | 0% |
| Clc1cc(Nc2ncnc3cc[nH]c23)ccc1OCc1ccccn1 | 0% | 4% | 33% | 5% | 35% | 22% | 0% | 0% | 2% | 0% | 0% | 8% | 37% | 12% | 48% | 28% | 0% | 0% | 13% | 11% |
| Cl.c1ccc(Cn2ccc3cc(Nc4ncnc5ccccc45)ccc32)cc1 [GW275568] | 0% | 2% | 12% | 7% | 6% | 12% | 0% | 0% | 0% | 13% | 7% | 11% | 43% | 0% | 22% | 17% | 0% | 16% | 11% | 19% |
| Cl.Fc1ccccc1COc1ccc(Nc2ncnc3ccc(-c4nnc(C(F)(F)F)o4)cc23)cc1Cl [GW424170] | 10% | 0% | 0% | 0% | 0% | 0% | 0% | 0% | 0% | 3% | 7% | 0% | 18% | 0% | 0% | 0% | 0% | 0% | 0% | 0% |
| COc1ccc(NC(=O)Nc2ccc(C)c(-c3ccc(C(=O)Nc4ccncc4)cc3)c2)cc1 [GSK1398475] | 31% | 0% | 5% | 0% | 6% | 0% | 0% | 0% | 0% | 0% | 19% | 0% | 36% | 0% | 0% | 0% | 0% | 4% | 0% | 0% |
| C[C@@H]1CCN(C(=O)CO)C[C@@H]1N(C)c1ncnc2[nH]ccc12 | 0% | 0% | 0% | 0% | 0% | 0% | 14% | 0% | 35% | 8% | 0% | 100% | 21% | 12% | 0% | 11% | 0% | 55% | 0% | 2% |
| COc1ccc(Nc2nccc(N3CCC(NC(=O)Nc4ccc5c(c4)OCO5)C3)n2)cc1 (stereo not shown) [GSK1379745] | 34% | 20% | 3% | 24% | 21% | 6% | 31% | 6% | 19% | 38% | 11% | 0% | 0% | 6% | 0% | 32% | 0% | 35% | 17% | 6% |
| Nc1n[nH]c2nnc(-c3ccccc3)cc12 [SB-517389] | 13% | 0% | 23% | 0% | 77% | 12% | 86% | 0% | 0% | 0% | 16% | 0% | 27% | 0% | 5% | 0% | 0% | 14% | 8% | 13% |
| C[C@H]1CC[C@@H](C(=O)Nc2ccccc2)CN1c1cc(-c2ccc3c(N)n[nH]c3c2)nc(N)n1 [GSK2283293] | 11% | 100% | 17% | 0% | 0% | 3% | 0% | 0% | 0% | 0% | 65% | 0% | 17% | 0% | 0% | 0% | 0% | 8% | 13% | 1% |
| O=C(Nc1ccccc1F)NC1CCN(c2ccnc(Nc3ccc(F)cc3)n2)C1 (stereo not shown) [GSK1379722] | 6% | 0% | 0% | 0% | 7% | 23% | 10% | 0% | 0% | 9% | 15% | 0% | 38% | 0% | 0% | 0% | 0% | 17% | 2% | 12% |
| Fc1cccc(COc2ccc(Nc3ncnc4nn5ccccc5c34)cc2Cl)c1 [GW689066] | 6% | 0% | 0% | 0% | 4% | 0% | 4% | 0% | 0% | 0% | 0% | 0% | 6% | 0% | 0% | 0% | 0% | 3% | 0% | 0% |
| CCc1nc(-c2cccc(C)c2)c(-c2ccnc(NC(=O)c3ccccc3)c2)s1 | 3% | 2% | 61% | 0% | 0% | 8% | 0% | 0% | 16% | 0% | 0% | 0% | 32% | 11% | 12% | 8% | 9% | – | 0% | 0% |
| Fc1cccc(COc2ccc(Nc3ncnc4cc[nH]c34)cc2Cl)c1 | 0% | 8% | 34% | 0% | 19% | 10% | 0% | 9% | 0% | 32% | 10% | 0% | 30% | 16% | 19% | 23% | 0% | 0% | 10% | 0% |
| COc1ccc(Nc2nccc(N3CCC(NC(=O)c4cccc(NC(C)=O)c4)C3)n2)cc1 (stereo not shown) [GSK1379732] | 24% | 0% | 17% | 0% | 0% | 12% | 31% | 0% | 0% | 12% | 0% | 0% | 34% | 0% | 10% | 13% | 0% | 8% | 0% | 8% |
